Screening results as filed in PubChem BioAssay.
Most compounds without a hit are left out; they make up all but 5.5% or so of the library.
CBFb RUNX1 block: inhibitors of human CBF-beta and RUNX1 interaction; Q01196+Q13951; 230,000 tested, under 10 active; AlphaScreen CBFb-His/RUNX1-biotin binding, biochemical; Potency, µM (doses to about 59.8 µM), usual class: inhibitors
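Read-out: AlphaScreen. Format: His-CBF-beta with biotinylated RUNX1 (30 nM each) preincubated 20 min, compound 15 min, Ni-chelate plus streptavidin beads 90 min; room temperature throughout.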
CtBP-E1A inh: inhibitors of CtBP/E1A interaction; 340,000 compounds, 0.49% hits; AID 651724; AlphaScreen GST-E1A/His-CtBP binding, 1536-well; stronger effect = lower value; activity change, % (test concentration not listed); in the data active = activity change below about -65%; inconclusive = mostly about -30% to -63%
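Protein mix (5X: 125 nM each GST-E1A, His-CtBP) was incubated with pinned compound 2 h at 37 deg C in dark, in 50 mM Tris pH 8.0 buffer with 300 mM NaCl. Glutathione donor and nickel acceptor beads followed; AlphaScreen signal read after 1 h.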
RORg inh: blocks mouse ROR gamma transcriptional activity | AID 2551 | Drosophila S2 Gal4-RORgamma UAS-luciferase reporter, 20 h | 310,000 compounds, 5.4% hits | P51450 | Potency, µM (highest dose often 53.6 µM), hits mostly inhibitors; also: nearly all actives have a fitted effect of over 60% in size
Target sequence (P51450 whole entry, looked up, the tested form may be a part): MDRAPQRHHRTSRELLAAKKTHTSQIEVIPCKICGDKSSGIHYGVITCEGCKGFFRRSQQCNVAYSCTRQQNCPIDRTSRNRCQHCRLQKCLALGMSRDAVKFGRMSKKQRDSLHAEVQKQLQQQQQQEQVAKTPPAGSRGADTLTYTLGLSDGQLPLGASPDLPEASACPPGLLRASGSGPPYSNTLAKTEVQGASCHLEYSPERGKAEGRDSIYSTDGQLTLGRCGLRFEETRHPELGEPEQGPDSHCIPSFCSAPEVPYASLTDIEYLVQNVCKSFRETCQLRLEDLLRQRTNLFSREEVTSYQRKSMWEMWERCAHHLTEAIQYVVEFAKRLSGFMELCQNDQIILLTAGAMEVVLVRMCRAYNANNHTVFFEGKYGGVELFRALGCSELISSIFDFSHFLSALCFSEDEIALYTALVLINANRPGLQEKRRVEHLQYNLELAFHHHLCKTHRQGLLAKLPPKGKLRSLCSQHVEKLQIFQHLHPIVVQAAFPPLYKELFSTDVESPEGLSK
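Drosophila Schneider cells stably carrying a metallothionein-driven Gal4 DBD–ROR gamma fusion and a UAS-Photinus luciferase reporter were exposed to compound for 1 hr, then induced with copper sulfate (700 uM final) for 20 hr at ambient temperature before luminescence reading.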
MBNL1-CUG inh: MBNL1-poly(CUG) RNA binding inhibition. Potency, µM (doses to about 57.5 µM), most hits filed as inhibitors. TR-FRET MBNL1-His/biotin-(CUG)12 binding, 665/545 ratio. 280,000 compounds, 0.036% hits; active = well fitted inhibition curve with a large enough effect in the signal ratio, with a control signal flat, not every such curve was filed as active; inconclusive = small, poorly fitted or top-dose-only effect, or effect the other way, or a change in a side signal; inactive = no such curve, though single readings can be large or run the other way; the % refers to the signal ratio
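Compound titration spanned 92 nM–58 uM against the MBNL1-His/biotin-(CUG)12 complex. After 60 min at room temperature with 5 nM streptavidin-XL665 and 0.055 ng/ul terbium anti-His, ratiometric 665/545 nm emission (Ex 340 nm) normalized to controls.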
Six1-Eya2 blk: blocks human Six1 binding to Eya2; activity change, % (concentration not given with the values); AID 651725; AlphaScreen GST-Six1/His-Eya2 binding, biochemical; stronger effect = lower value; 360,000 compounds, 0.56% hits; Q15475+O00167; in the data active = activity change below about -65%; inconclusive = mostly about -30% to -63%
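AlphaScreen with GST-Six1 and His-Eya2 (5X mix: 250 nM and 500 nM), glutathione donor and nickel acceptor beads; buffer 50 mM Tris pH 8.0, 300 mM NaCl, 1 mM TCEP; 1 h at 37 C in the dark.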
VP16 counter: Gal4-VP16 reporter inhibition counter-screen | Drosophila S2 Gal4-VP16 UAS-luciferase, luminescence, 20 h | AID 2546 | Potency, µM (titrated, usually from 53.6 µM), usual class: inhibitors | 310,000 compounds, 3.5% hits;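 also: Gal4-VP16 expression switched on by copper sulfate through the metallothionein promoter; nearly all actives have a fitted effect of over 50% in size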
Numbers stand for hits; 0 = inactive; ? = inconclusive; - = no result given; ! = not active in a repeat; [ ] = another dose, or the depositor's remark. Unless noted, calls follow the shape of the dose curve; as a rule, active = well fitted curve in the direction sought with a large enough effect; inconclusive = small, poorly fitted or top-dose-only effect, or another doubt; inactive = no such curve, though single readings can be large; an effect the other way counts as inactive or inconclusive.

SMILES	CBFb RUNX1 block	CtBP-E1A inh	RORg inh	MBNL1-CUG inh	Six1-Eya2 blk	VP16 counter
CC1=Nc2ccccc2/C1=C/c1sc(=S)n(-c2cccc(C(=O)O)c2)c1O	?	-67	0	0	?	0
O=C(CN1CCN(c2ccccc2F)CC1)Nc1ccc2c(c1)CCC2	0	0	0	0	0	22µM
Oc1oc(-c2ccccc2)nc1/C=N/c1nccs1	0	0	16µM	?	0	?
C=CCNC(=S)NC(=O)c1csc([N+](=O)[O-])c1	0	0	?	?	0	?
CC(C)C[C@H]1CNC(=O)C(=O)N1CC1CCN(CC2CCC(C(C)(C)C)CC2)CC1 (some centres not stated)	-	0	-	-	0	-
COc1ccc2c(CCNC(N)=S)c[nH]c2c1	0	0	0	0	0	0
CC(C)C[C@H](NC(=O)c1nc[nH]c1C(=O)NCCCCCNC(=O)OC(C)(C)C)C(=O)OC(C)(C)C	0	0	3.2µM	0	0	7.1µM
O=C(/C=C/c1ccccc1Cl)c1ccc(O)cc1	0	?	10µM	0	0	?
COc1cc(/C=C/C(=O)OCC(=O)N(CC(C)C)c2c(N)n(Cc3ccccc3)c(=O)[nH]c2=O)ccc1O	-	0	-	-	0	-
CCCCc1cc(=O)oc2cc(C)cc(O)c12	0	0	?	0	0	?
COC(=O)[C@H](Cc1ccccc1)NC(=O)O[C@H]1C(=O)c2cc(OC)ccc2O[C@@H]1c1ccc(OC)c(Br)c1	0	-	0	-	-	0
CCc1nnc(NC(=O)c2cc(-c3ccccn3)nc3ccc(Br)cc23)s1	-	0	20µM	0	0	?
C=CCOCC1CN2C(CCC(C)C2c2ccc(Br)cc2)C(=O)O1 (configuration not stated)	0[13.1 µM]	-	0[10 µM]	-	-	0[10 µM]
CCOCCCn1c(-c2ccc(Cl)cc2)n[nH]c1=S	0	0	5µM	0	0	10µM
CCOC(=O)C1=C(C)C(c2ccccc2)NC(=S)N1 (configuration not stated)	0	0	7.1µM	0	0	?
C[C@@H]1O[C@@H](OCCC(=O)O)[C@H](O)C[C@H]1O	-	0	-	-	0	-
Cn1c(=O)c2cc(S(=O)(=O)NCCC(=O)N3CC=C(c4ccccc4)CC3)ccc2n(C)c1=O	0	-86	0	0	?	0
CC1CCN(C(=O)c2ccc(NC(=O)c3cccs3)cc2)CC1	-	0	0	0	0	0
CCc1ccc(CCC(=O)Nc2nccs2)o1	0	0	0	0	0	0
Cc1cc(C)cc(NC(=S)NC(=O)Cc2ccccc2)c1	-	0	-	-	0	-
Cc1cc(C)cc(NC(=O)Nc2ccc(-n3ccc(C(F)(F)F)n3)cc2)c1	0	0	0	0	0	0
O=C(N/N=C/C1CC=CCC1)c1ccc(Cl)cc1O (configuration not stated)	0	0	13µM	?	0	10µM
c1ccc(-c2nnc(SCc3nc4ccccc4[nH]3)n2Cc2ccco2)cc1	0	0	11µM	0	0	?
O=C(Nc1ccc(S(=O)(=O)N2CCOCC2)cc1)c1ccc([N+](=O)[O-])o1	0	0	0	?	0	?
Oc1ccc(/C=C/c2ccc3cccc(O)c3n2)cc1Br	-	0	3.2µM	0	0	18µM
SMILES	CBFb RUNX1 block	CtBP-E1A inh	RORg inh	MBNL1-CUG inh	Six1-Eya2 blk	VP16 counter
CCN1C(=O)[C@H]2[C@@H](c3ccc(SC4CCCCC4)cc3)N[C@@](CC(C)C)(C(=O)OC)[C@H]2C1=O	-	0	-	-	0	-
CC1(C)CC2=C(CO1)C(=S)NC(c1ccccc1)N2CC1CCCO1 (configuration not stated)	0	0	16µM	0	0	?
CC(C)c1ccc(NC(=O)CCCC(=O)NCCc2ccccc2)cc1	-	-	0	0	0	0
Cn1nc(CC(=O)N2CCN(c3ccccc3)CC2)c2ccccc2c1=O	0	0	0	0	0	0
CC1=C/C(=N\Nc2ccccc2[N+](=O)[O-])CC(C)(C)C1	-	-68.0	0	0	-69.2	0
COC(=O)CCC(=O)Oc1ccc(OC(=O)CCC(=O)OC)cc1	0	-	12.6µM	0	-	?
COc1ccc(NC(=S)N2CCc3ccccc32)cc1OC	-	0	8.91µM	0	0	?
CN(C)c1ccc(CNc2ccccn2)cc1	-	0	0	0	0	0
CC(=O)/C(N=Nc1ccc2c(c1)OCCO2)=C(\C)O	0	-	0	0	0	0
CCOC(=O)N1CCC(N(CCOC)C(=S)Nc2cccc(SC)c2)CC1	0	0	20µM	0	0	0[10 µM]
C/C(=C\C(=O)c1cccnc1)Nc1ccc(O)cc1	0	0	13µM	?	0	?
CC(=O)Nc1ccc(-c2cc(NC(C)=O)n(-c3ccccc3)n2)cc1	0	0	0	0	0	0
Cc1cccc(NC(=S)NCc2ccc(F)cc2)c1	0	0	?	0[11.5 µM]	0	12.6µM
COc1ccc(C(=O)OCC(=O)Nc2nnc(-c3ccccc3)o2)cc1	-	?	4µM	0	?	5µM
Cc1cc2c([nH]c3ccccc32)c(C)n1	-	0	1µM	0	0	0
CC(NC(=O)COC(=O)Cc1cccs1)c1ccc(F)cc1 (configuration not stated)	-	0	-	-	0	-
COc1ccc(NS(=O)(=O)c2cccc(C(=O)N/N=C/c3cn(-c4ccccc4)nc3-c3ccc(OC)cc3)c2)cc1	0	0	0	0	0	0
COc1ccccc1/C=C/C=N/NC(=O)c1cccs1	0	0	7.9µM	?	0	?
S=c1[nH]nc(COc2ccc(Cl)cc2)n1-c1ccccc1	-	0	4µM	0	0	3.2µM
Cc1cccc(NC(=O)c2ccccc2O)c1C	0	0	?	0	0	1.1µM
Cc1ccc2nc(SCC(=O)N3CCOCC3)[nH]c2c1	0	0	0	0	0	?
O=C(NCCc1ccccc1)c1ccc2c(c1)OCCO2	-	0	1.4µM	0	0	1.3µM
COc1ccccc1C1=NNC(=NCc2ccccc2)SC1	0	0	11µM	0	0	0
CN(C)c1ncc2nc(-c3cc(F)cc(F)c3)c(=O)n(Cc3ccc(F)cc3)c2n1	-	-	0	-	-	0
NC(c1ccccc1)c1csc(Nc2ccc(S(N)(=O)=O)cc2)n1 (configuration not stated)	-	0	-	-	0	-
CC(C)c1ccc(/C=N/n2c(COc3ccccc3)n[nH]c2=S)cc1	-	0	?	0	0	10µM
O=c1ncccn1[C@@H]1O[C@H](CO)[C@@H](O)[C@H]1O	0	-	0	-	-	0
